SMILES strings stand for the structures.

The target in test [1] is Tumor necrosis factor receptor superfamily member 10B (Homo sapiens) (UniProt O14763). Nature of the test: viability loss of caspase-8 NB7 cells with TRAIL – with/without TRAIL, luminescence panel, confirmation (AID 651596). The following applies: NB7 neuroblastoma + caspase-8, TRAIL sensitization, NB7 Caspase-8, with TRAIL, mean of runs, at 10 µM, stronger effect = higher value.
Assay in test [2]: as above
The conditions noted are these: NB7 neuroblastoma + caspase-8, without TRAIL, NB7 Caspase-8, without TRAIL, mean of runs, at 10 µM.

Sequence of Tumor necrosis factor receptor superfamily member 10B (Homo sapiens) (O14763 whole entry, looked up): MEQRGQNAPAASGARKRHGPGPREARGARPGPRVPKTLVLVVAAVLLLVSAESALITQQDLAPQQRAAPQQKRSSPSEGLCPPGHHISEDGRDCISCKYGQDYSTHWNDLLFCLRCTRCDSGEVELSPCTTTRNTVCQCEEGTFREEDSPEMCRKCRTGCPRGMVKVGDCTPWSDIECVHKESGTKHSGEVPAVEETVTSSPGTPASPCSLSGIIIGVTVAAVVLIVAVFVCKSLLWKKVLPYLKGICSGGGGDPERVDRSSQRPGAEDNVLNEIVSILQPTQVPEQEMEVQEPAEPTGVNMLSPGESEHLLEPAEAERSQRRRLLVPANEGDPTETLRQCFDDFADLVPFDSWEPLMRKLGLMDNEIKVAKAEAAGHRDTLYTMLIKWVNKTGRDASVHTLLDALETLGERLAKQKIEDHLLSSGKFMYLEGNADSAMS

Consider `C=CCN1C=CC(=C/C=C(/C#N)C(=O)OCC)C=C1`, for which the figures for the activity in test [1] and in test [2] were 50.2% and 41.9%, respectively.

Take `Cc1ccc(-n2c(C3CC3c3ccc(Cl)cc3)n[nH]c2=S)cc1` (stereo unspecified): the activity in test [1] came to 52.8%; in test [2] it was 46.7%.

As for `FC(F)(F)c1nnc(-c2ccccc2)nc1Sc1ccc(Cl)cc1`, the activity amounted to 42.7% in test [1] and 46.2% in test [2].

Source of the values: PubChem BioAssay.
